Screening data (PubChem BioAssay)
JMJD2A Tudor inh = qHTS Assay for Inhibitors of JMJD2A-Tudor Domain. Lysine-specific demethylase 4A (Homo sapiens), O75164. 4.4% of 390,000 active. AlphaScreen JMJD2A-Tudor / H3K4me3 peptide binding. Potency, µM (doses to about 114 µM), inactives show at the top dose activity change, negative = inhibition, most hits filed as inhibitors; note: % is set by controls: 0 for no effect and ±100 for the full control effect; nearly all actives have a fitted effect of over 50% in size
HP1b chromo inh = HTS for Inhibitors of HP1-beta Chromodomain Interactions with Methylated Histone Tails; Potency, µM (titrated, usually from 114 µM), without a hit: top-dose activity change, negative = inhibition, most hits filed as inhibitors; 0.56% of 390,000 active; Chromobox protein homolog 1 (Homo sapiens), P83916; AlphaScreen HP1-beta / biotin-H3K9me3 peptide binding; note: nearly all actives have a fitted effect of over 70% in size
Target sequence (P83916 whole entry, looked up): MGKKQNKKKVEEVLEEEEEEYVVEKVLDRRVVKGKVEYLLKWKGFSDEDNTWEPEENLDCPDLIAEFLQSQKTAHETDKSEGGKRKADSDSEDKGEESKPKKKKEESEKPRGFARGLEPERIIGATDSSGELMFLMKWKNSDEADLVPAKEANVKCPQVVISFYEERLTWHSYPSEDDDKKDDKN
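HP1-beta protein (50 nM final) preincubated 30 min at room temperature with biotinylated H3(1-18)K9me3 peptide (50 nM) in PBS pH 7.4, 0.01% Tween-20, then compound added for 30 min. AlphaScreen streptavidin donor/nickel chelate acceptor beads (10 ug/mL final), 30 min dark, luminescence read.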
G9a block = qHTS Assay for Inhibitors of Histone Lysine Methyltransferase G9a; Histone-lysine N-methyltransferase EHMT2 (Homo sapiens), Q96KQ7; G9a H3K9 monomethylation, AlphaScreen, 2 h; Potency, µM (highest dose often 102 µM), for the others: at the highest dose activity, negative = inhibition, most hits filed as inhibitors; 8.8% of 350,000 active; AID 504332, 2011; note: % is set by controls: 0 for no effect and ±100 for the full control effect; nearly all actives have a fitted effect of over 75% in size
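Using a bead-based AlphaScreen, monomethylated H3K9 product from 2 h room-temperature reactions (G9a 20 nM, peptide 500 nM, SAM 20 uM) was detected with 0.5 ug/mL rabbit anti-H3K9me1 antibody.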
PLK1 PBD inh = qHTS for Inhibitors of PLK1-PDB (polo-like kinase 1 - polo-box domain): Primary Screen; Potency, µM, for inactives: max response, negative = inhibition, most hits filed as inhibitors; 2.8% of 360,000 active; Plk1 PBD binding of FITC phosphopeptide, fluorescence polarization; Serine/threonine-protein kinase PLK1 (Homo sapiens), P53350; note: series mostly up to about 57 µM; % is set by controls: 0 for no effect and ±100 for the full control effect; nearly all actives have a fitted effect of over 65% in size
Target sequence (P53350 whole entry, looked up, the tested form may be a part): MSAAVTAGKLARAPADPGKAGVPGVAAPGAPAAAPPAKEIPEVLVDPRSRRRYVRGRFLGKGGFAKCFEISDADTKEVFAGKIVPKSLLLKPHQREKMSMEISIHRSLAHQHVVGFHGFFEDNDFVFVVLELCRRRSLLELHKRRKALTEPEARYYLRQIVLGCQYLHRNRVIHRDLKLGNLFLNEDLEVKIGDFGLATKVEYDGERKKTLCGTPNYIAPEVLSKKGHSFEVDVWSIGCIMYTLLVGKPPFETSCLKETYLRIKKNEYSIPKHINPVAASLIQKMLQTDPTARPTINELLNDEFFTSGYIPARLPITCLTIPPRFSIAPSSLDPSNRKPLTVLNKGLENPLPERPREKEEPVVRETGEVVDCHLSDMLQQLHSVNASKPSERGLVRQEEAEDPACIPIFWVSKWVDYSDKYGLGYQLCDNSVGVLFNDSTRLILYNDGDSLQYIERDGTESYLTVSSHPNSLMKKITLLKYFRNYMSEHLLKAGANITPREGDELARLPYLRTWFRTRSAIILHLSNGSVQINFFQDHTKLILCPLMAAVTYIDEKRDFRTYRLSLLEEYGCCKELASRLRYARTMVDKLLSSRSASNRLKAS
Sfp inh = qHTS Assay for Inhibitors of Bacillus subtilis Sfp phosphopantetheinyl transferase (PPTase); 4'-phosphopantetheinyl transferase ffp (Bacillus subtilis), Q9F4F7; Biochemical Sfp PPTase activity, qHTS; Potency, µM, without a hit: largest response in the series, negative = inhibition, actives largely listed as inhibitors; 3.5% of 310,000 active;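 note: the enzyme is Sfp with the accession as filed and its product quenches rhodamine fluorescence; 0% = enzyme reaction without inhibitor and -100% = no enzyme wells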
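Reaction rates are the 30-min fluorescence difference (ex 525, em 598 nm) in wells containing 15 nM Sfp, 5 uM rhodamine-CoA and 12.5 uM BHQ-2-YbbR at pH 7.6 with 10 mM MgCl2.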
BAZ2B block = qHTS Assay for Inhibitors of BAZ2B. Bromodomain adjacent to zinc finger domain protein 2B (Homo sapiens), Q9UIF8. AlphaScreen BAZ2B-H3K14Ac peptide displacement. Potency, µM (top dose mostly 114 µM), without a hit: top-dose activity change, negative = inhibition, actives largely listed as inhibitors. 4.4% of 360,000 active. AID 504333, 2011; note: % is set by controls: 0 for no effect and ±100 for the full control effect; nearly all actives have a fitted effect of over 60% in size
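AlphaScreen luminescence quantifies BAZ2B engagement of H3K14Ac peptide; the protein and biotinylated peptide are both at 50 nM final, buffer PBS pH 7.4 with 0.01% Tween-20, all steps at room temperature.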
* marks the source's active call; other numbers are inactive results; ? = inconclusive; . = no result shown; [ ] = dose if it differs, or a comment. The list is not random: actives were taken first. Their share in the collection is about 12%. Calls come from the whole dose curve; as a rule, active = well fitted curve in the direction sought with a large enough effect; inconclusive = small, poorly fitted or top-dose-only effect, or another doubt; inactive = no such curve, though single readings can be large; an effect the other way counts as inactive or inconclusive. Potency is the fitted concentration of half-maximal effect.

SMILES | JMJD2A Tudor inh | HP1b chromo inh | G9a block | PLK1 PBD inh | Sfp inh | BAZ2B block
COc1ccc(C(=O)Sc2nncc3ccccc23)cc1 | ? | 10.8% | 22.4µM* | ? | 50.1µM* | 70.8µM*
CNC(=O)c1cc2c(n(-c3ccc(C)cc3)c1=O)CC(C)(C)CC2=O | -3.1% | 7.1% | 2.9%[59 µM] | . | . | -1.1%
CCN(C(=O)COC(=O)CCn1c(C)csc1=O)c1c(N)n(Cc2ccccc2)c(=O)[nH]c1=O | 2.1% | 28.5% | 28.8%[12.7 µM] | 0.6% | . | -1.4%
COn1c(=O)c(-c2cccs2)[n+]([O-])c2ccccc21 | 1.7% | 47.8% | -1.9%[12.7 µM] | 2.12µM* | -17.1% | -20.7%
CCOc1ccccc1NC(=O)CSc1nc2ccccc2c(=O)n1CC1CCCO1 (stereo not given) | -8.1%[57.1 µM] | -0.9% | 4.47µM* | ? | ? | 1.3%
O=C(NC(=S)Nc1c(Cl)ccc2nsnc12)c1ccco1 | -28.5% | ? | ? | ? | ? | -35.3%
COc1ccc(CCN2CC(C(=O)NC3CCCCC3)CC2=O)cc1OC (stereo not given) | 2.1% | 40.9% | 10.9%[59 µM] | -8.2% | -2.5% | 50.1µM*
CC(C)(C)c1cc(CN2CCN(CCO)CC2)cc(C(C)(C)C)c1O | -19.5% | 24.6% | ? | 21.2µM* | ? | ?
CCN1CCN(C(=O)C2CCN(Cc3nc(-c4cccc(Cl)c4)oc3C)CC2)CC1 | -20.4% | -2.2% | ? | -12.5% | 6.2% | 2.8%
O=C(NC1=C(Nc2ccc(Cl)cc2)C(=O)c2ccccc2C1=O)c1ccccc1 | -3.2%[57.1 µM] | ? | 7.94µM* | -20.1% | 56.2µM* | ?
CCC(CC)C(=O)Nc1cc(-c2cn3cccnc3n2)ccc1OC | -19.7% | 18.1%[57 µM] | -41.5%[59 µM] | . | . | -1.4%
Cc1cc(Cl)c(OCCCN(C)C)c(Br)c1 | 8.91µM* | ? | 11.2µM* | -1.9% | -7.1% | -37.0%
O=[N+]([O-])c1ccc(N/N=C/c2cccnc2)cc1 | -8.8% | 20.8% | 0.3%[59 µM] | -8.5% | 2.4% | 6.0%[0.457 µM]
CN1CCc2c(c3ccccc3n2C)C1 | -20.9% | 19.5% | -4.0%[12.7 µM] | -5.7% | 17.8% | -26.0%
Cc1cccc(Cn2c(Cc3ccccc3)nc3ccccc32)c1 | 48.3% | 61.9% | 26.7%[59 µM] | -7.5% | 56.2µM* | 63.9%
COc1ccccc1N1C(=O)C2CC(C)=C(C)CC2C1=O (stereo not given) | -23.3% | 19.2% | 15.4%[59 µM] | -8.1% | 9.8% | -14.9%
CCOc1ccccc1CN(CCc1ccc2c(c1)OCO2)Cc1ccccn1 | 3.16µM* | ? | 5.01µM* | -4.9% | ? | 35.5µM*
C/C(=N\NC(=O)c1csc(C)c1C)c1ccc(Cl)s1 | -6.1%[11.4 µM] | -16.8% | ? | 23.8µM* | -2.9% | 11.3%
COc1ccc(NC(=O)C2CCCN(S(=O)(=O)c3ccc4c(c3)CCCN4C(C)=O)C2)cc1Cl (stereo not given) | -6.1% | 49.8% | 2.4% | -0.8% | 14.3% | -16.8%
O=C(COC(=O)c1ccco1)NCCc1ccc(Cl)cc1 | 8.1% | 38.2% | -4.7%[12.7 µM] | 2.2% | . | -2.4%
CC1CCC(N2CC(=O)N(C3CCCC3)C(c3ccc(Cl)cc3)C2=O)CC1 (stereo not given) | -7.6% | -3.8% | 0.5%[59 µM] | . | . | -0.7%
CCOc1cccc(C(=O)NC(=S)Nc2ccc3c(c2)OCCO3)c1 | ? | ? | 39.8µM* | -14.5% | 0.8% | ?
CCN(CC)C(=O)C(=O)N/N=C/c1ccc(Br)cc1 | -7.7% | 6.7% | 13.0%[59 µM] | -5.9% | 7.7% | 11.3%
O=C(O)c1ccc(-c2ccc(-c3ccccc3)cc2)s1 | . | . | ? | . | 4.4% | 50.1µM*
CCc1ccc(C(=O)c2cn(CC(=O)NCCc3ccc(OC)c(OC)c3)c3nc(C)ccc3c2=O)cc1 | -22.4% | 20.5% | 11.5%[59 µM] | . | . | 0.2%
SMILES | JMJD2A Tudor inh | HP1b chromo inh | G9a block | PLK1 PBD inh | Sfp inh | BAZ2B block
CN(C)c1ncc2nc(-c3cccs3)c(=O)n(C3CC3)c2n1 | . | . | 6.9%[12.7 µM] | . | 6.0% | .
COc1ccc(Cl)cc1C(Nc1cccnc1)c1ccc2cccnc2c1O (stereo not given) | 35.5µM* | ? | 3.98µM* | 4.23µM* | -14.8% | 35.5µM*
S=C(Nc1ccc2c(c1)OCO2)Nc1ccccc1Cl | -14.0%[11.4 µM] | 33.9% | ? | ? | 17.8µM* | -16.7%
CC(C)c1ccc(N2C(=O)C(Cl)=C(N3CCOCC3)C2=O)cc1 | -7.0% | 31.3% | 9.7% | -18.5% | 13.6% | -3.9%
Cc1cc(C)n(-c2ccc(C(=O)Nc3cccnc3Cl)cc2)n1 | -9.0% | 23.1% | -33.9% | -10.4% | 7.3% | -1.4%
COC(=O)c1cc(C(=O)c2c(C)cc3ccccn23)cc([N+](=O)[O-])c1 | 44.7µM* | ? | 31.6µM* | -0.6% | -1.5% | ?
Cc1ccc(-n2ncc(C(=O)NCc3ccco3)c2C2CCN(C(=O)OC(C)(C)C)CC2)cc1 | -30.1% | 11.0% | ? | . | . | 1.1%[57.1 µM]
Cc1c(O)c(=O)ccn1Cc1ccccc1 | -8.5% | 51.8% | 31.6µM* | 5.3% | -2.1% | ?
O=C(CCS(=O)(=O)c1ccccc1)Nc1ccc(N2CCOCC2)cc1 | -25.9% | 7.2% | 56.2µM* | -16.9% | 7.7% | -26.1%
O=C(CS(=O)(=O)c1ccccc1)Nc1nccs1 | 6.3% | -4.6% | -10.7% | -14.2% | -4.3% | -17.6%
C=CCN(C(=O)CNC(=O)c1cccs1)C(C(=O)NC1CCCCC1)c1cccnc1 (stereo not given) | -20.8% | 29.0% | 0.7% | -6.5% | 13.8% | -13.1%
Cc1ccc(S(=O)(=O)NN2C(=O)c3ccccc3NC2c2ccccc2F)cc1 (stereo not given) | -4.9% | 40.9% | 6.4% | -5.8% | 9.2% | 50.1µM*
CCn1c(SCc2ccccc2)nnc1C1CCN(S(=O)(=O)c2ccc(OC)cc2)CC1 | -5.7% | 20.7% | . | 1.4% | 5.6% | -25.7%
C#CCOCCOCCOCCNc1nc(N2CCOCC2)nc(N2CCN(C(=O)[C@H](CCC(=O)O)n3cc(C(N)Cc4ccc(O)cc4)nn3)CC2)n1 (stereo not given in full) | 89.1µM* | 18.5% | 3.1%[12.7 µM] | -11.0% | ? | -30.3%
CC1CCN(c2ccc(NC(=O)Cc3ccccc3)cc2)CC1 | -18.1% | 34.8% | . | -1.5% | 6.0% | -4.1%
O=C(NC1CCCC1)c1ncn[nH]1 | 31.6µM* | 44.8% | 20.1%[59 µM] | -5.3% | -6.5% | 44.7µM*
Cc1cccc(NS(=O)(=O)c2ccc3c(c2)CCN3C(=O)C2CC2)c1C | -20.7% | 11.4% | -9.2%[59 µM] | . | . | .
Cc1nc2nc(NC(=O)c3ccco3)nn2c(C)c1Cl | 1.7% | 24.4% | 19.1% | 2.1% | 5.6% | -1.9%
